Measurements: the supplement of paper PMC10849652
The full data set covers some 8,800 targets. This sample favours those with a hit. About 0.5% of all pairs of compound and target were hits.

Key:
Test in all cases: log2 fold change, soluble protein after heating vs DMSO (PISA); higher = thermal stabilisation; K562 lysate, 10 uM; active = over 0.2 and 3.5 SD of the protein, either way, in both replicates (recomputed)
[1] = compound: CS(=O)(=O)CCNCc1ccc(-c2ccc3ncnc(Nc4ccc(OCc5cccc(F)c5)c(Cl)c4)c3c2)o1 [lapatinib]
Summary of the method: (§1)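 The values are log-two fold changes in thermal stability compared with solvent controls and come from duplicates. They were obtained by TMTpro 16plex LC-MS/MS, with channel sums equalised, on the supernatant after 21,000xg for 90 min. That supernatant came from crude K562 extract at 1 mg/mL protein treated with 10 μM compound for 30 min, heated for 3 min across 48°C-58°C, pooled and brought to 0.5% NP-40 at 4°C.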

[2] = compound: CS(=O)(=O)N1CCN(Cc2cc3nc(-c4cccc5[nH]ncc45)nc(N4CCOCC4)c3s2)CC1 [pictilisib]
Summary of the method: as §1

[3] = compound: C[C@@H](Oc1cc(-c2cnn(C3CCNCC3)c2)cnc1N)c1c(Cl)ccc(F)c1Cl [crizotinib]
Summary of the method: as §1

[4] = compound: C[C@H](C1=CC=C(C=C1)C(=O)NC2=C3C=CNC3=NC=C2)N
Summary of the method: as §1

[5] = compound: C[C@H](Nc1ncnc2nc[nH]c12)c1cc2cccc(Cl)c2c(=O)n1-c1ccccc1 [duvelisib]
Summary of the method: as §1

[6] = compound: Cc1cc(Nc2cc(CN3CCOCC3)c3nc(C)c(Cc4ccc(Cl)cc4F)n3n2)n[nH]1 [gandotinib]
Summary of the method: as §1

[7] = compound: Cc1cc(Nc2cc(N3CCN(C)CC3)nc(Sc3ccc(NC(=O)C4CC4)cc3)n2)n[nH]1 [tozasertib]
Summary of the method: as §1

[8] = compound: Cc1ccc(-n2nc(C(C)(C)C)cc2NC(=O)Nc2ccc(OCCN3CCOCC3)c3ccccc23)cc1 [doramapimod]
Summary of the method: as §1

[9] = compound: Cc1ccc(NC(=O)c2ccc(CN3CC[C@H](N(C)C)C3)c(C(F)(F)F)c2)cc1Nc1nccc(-c2cncnc2)n1 [bafetinib]
Summary of the method: as §1

[10] = compound: Cc1cccc(CC(=O)N2CCc3c2ccc(-c2cn(C)c4ncnc(N)c24)c3F)n1
Summary of the method: as §1

Measured: log2 fold change

NUF2 (UniProt Q9BZD4)
Sequence of UniProt Q9BZD4 (Q9BZD4 whole entry, looked up): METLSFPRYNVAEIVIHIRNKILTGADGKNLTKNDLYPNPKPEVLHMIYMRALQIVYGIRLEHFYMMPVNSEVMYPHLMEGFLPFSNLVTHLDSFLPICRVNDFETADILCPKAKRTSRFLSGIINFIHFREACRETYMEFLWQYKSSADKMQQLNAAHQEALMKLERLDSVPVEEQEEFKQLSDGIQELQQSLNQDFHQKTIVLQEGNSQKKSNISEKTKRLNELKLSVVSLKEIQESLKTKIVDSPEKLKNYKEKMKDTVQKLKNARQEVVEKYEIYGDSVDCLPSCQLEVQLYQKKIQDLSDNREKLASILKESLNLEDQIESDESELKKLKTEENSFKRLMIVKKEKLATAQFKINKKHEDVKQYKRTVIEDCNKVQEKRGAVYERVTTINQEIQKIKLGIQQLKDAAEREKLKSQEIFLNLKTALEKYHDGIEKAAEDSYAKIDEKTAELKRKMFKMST
inactive: [1] -0.002 | [2] -0.028 | [3] -0.024 | [4] -0.023 | [5] -0.019 | [6] -0.103 | [7] 0.023 | [8] 0.008 | [9] -0.087 | [10] 0.053

NIFK (UniProt Q9BYG3)
Sequence of UniProt Q9BYG3 (Q9BYG3 whole entry, looked up): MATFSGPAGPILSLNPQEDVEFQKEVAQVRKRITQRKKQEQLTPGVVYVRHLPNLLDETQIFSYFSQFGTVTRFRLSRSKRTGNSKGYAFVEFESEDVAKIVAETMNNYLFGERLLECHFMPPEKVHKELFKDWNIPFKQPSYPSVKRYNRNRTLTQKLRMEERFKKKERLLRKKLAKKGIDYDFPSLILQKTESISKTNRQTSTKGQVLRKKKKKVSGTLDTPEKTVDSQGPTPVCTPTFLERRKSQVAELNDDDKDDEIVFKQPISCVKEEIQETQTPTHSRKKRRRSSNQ
inactive: [1] -0.004 | [2] -0.019 | [3] -0.033 | [4] -0.027 | [5] 0.009 | [6] 0 | [7] 0.036 | [8] -0.009 | [9] -0.026 | [10] 0.064

MRPL53 (UniProt Q96EL3)
inactive: [1] 0.022 | [2] -0.004 | [3] 0.031 | [4] 0.079 | [5] 0 | [6] -0.04 | [7] 0.016 | [8] 0.009 | [9] 0.005 | [10] 0.012

MTHFD1 (UniProt V9GZ32)
inactive: [1] -0.067

NCOR2 (UniProt C9J0Q5)
inactive: [1] 0.063 | [2] -0.028 | [3] 0.116 | [4] 0.018 | [5] -0.014 | [6] -0.055 | [7] 0.011 | [8] -0.052 | [9] 0.079 | [10] -0.07

MSH3 (UniProt P20585)
inactive: [1] -0.021 | [2] -0.005 | [3] -0.004 | [4] -0.018 | [5] -0.001 | [6] -0.019 | [7] 0.021 | [8] 0.019 | [9] -0.003 | [10] 0.028

NOA1 (UniProt Q8NC60)
inactive: [1] -0.043 | [2] 0.032 | [3] -0.052 | [4] -0.282 | [5] 0.014 | [6] 0.039 | [7] -0.034 | [8] 0.021 | [9] -0.221 | [10] 0.167

NCKAP1L (UniProt P55160)
inactive: [1] 0 | [2] 0 | [3] -0.061 | [4] -0.002 | [5] 0.02 | [6] 0.025 | [7] 0.018 | [8] -0.011 | [9] -0.324 | [10] 0.017

OSBPL6 isoform 5 (UniProt Q9BZF3)
Sequence of UniProt Q9BZF3 (Q9BZF3 whole entry, looked up): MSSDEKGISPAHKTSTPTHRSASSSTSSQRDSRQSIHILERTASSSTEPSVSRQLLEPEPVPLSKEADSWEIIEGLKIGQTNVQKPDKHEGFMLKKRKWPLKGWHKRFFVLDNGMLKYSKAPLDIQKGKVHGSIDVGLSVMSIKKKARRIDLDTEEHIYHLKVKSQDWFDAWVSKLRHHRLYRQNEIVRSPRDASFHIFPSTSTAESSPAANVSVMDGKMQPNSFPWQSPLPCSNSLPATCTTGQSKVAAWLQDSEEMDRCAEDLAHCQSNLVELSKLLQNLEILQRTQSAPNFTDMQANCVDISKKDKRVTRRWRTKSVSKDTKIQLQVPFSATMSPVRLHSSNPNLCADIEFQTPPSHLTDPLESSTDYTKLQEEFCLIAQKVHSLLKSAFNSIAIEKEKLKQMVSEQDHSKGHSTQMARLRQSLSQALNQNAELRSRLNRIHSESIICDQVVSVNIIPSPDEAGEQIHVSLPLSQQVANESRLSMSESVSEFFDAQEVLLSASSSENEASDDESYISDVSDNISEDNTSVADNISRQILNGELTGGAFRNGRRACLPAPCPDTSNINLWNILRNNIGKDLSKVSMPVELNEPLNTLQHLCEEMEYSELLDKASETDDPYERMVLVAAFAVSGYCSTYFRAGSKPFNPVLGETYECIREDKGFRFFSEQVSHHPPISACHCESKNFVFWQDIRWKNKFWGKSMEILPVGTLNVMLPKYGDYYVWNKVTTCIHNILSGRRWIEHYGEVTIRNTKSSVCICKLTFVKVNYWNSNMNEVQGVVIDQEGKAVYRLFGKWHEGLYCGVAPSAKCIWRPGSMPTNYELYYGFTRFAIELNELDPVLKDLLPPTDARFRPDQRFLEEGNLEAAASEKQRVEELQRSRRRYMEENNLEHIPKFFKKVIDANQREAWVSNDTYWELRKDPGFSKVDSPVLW
inactive: [1] 0.077 | [2] 0.008 | [4] -0.003 | [5] -0.003 | [6] 0.033 | [7] 0.036 | [8] 0.005 | [9] 0.32 | [10] 0.004
active: [3] 0.367

MRPL51 (UniProt Q4U2R6)
inactive: [1] -0.051 | [2] -0.016 | [3] 0.056 | [4] -0.201 | [5] -0.004 | [6] 0.058 | [7] 0.083 | [8] -0.247 | [9] 0.02 | [10] 0.091

OARD1 (UniProt Q9Y530)
inactive: [1] -0.001 | [2] -0.011 | [3] -0.003 | [4] -0.022 | [5] -0.015 | [6] -0.012 | [7] 0.042 | [8] 0.035 | [9] -0.023 | [10] 0.037

NEK9 (UniProt Q8TD19)
inactive: [1] -0.013 | [2] 0.039 | [3] 0.057 | [4] -0.092 | [5] 0.006 | [6] 0.108 | [7] 0.025 | [8] -0.033 | [9] 0.014 | [10] 0.019

NAA35 (UniProt Q5VZE5)
inactive: [1] 0.009 | [2] 0.032 | [3] -0.031 | [4] 0.082 | [5] -0.007 | [6] -0.042 | [7] -0.003 | [8] 0.031 | [9] -0.057 | [10] -0.022

MTHFD1L (UniProt B7ZM99)
inactive: [1] -0.075 | [2] -0.036 | [3] -0.036 | [4] 0.017 | [5] 0.026 | [6] -0.039 | [7] 0.002 | [8] 0.035 | [9] -0.054 | [10] 0.018

PARP14 (UniProt Q460N5)
Sequence of UniProt Q460N5 (Q460N5 whole entry, looked up): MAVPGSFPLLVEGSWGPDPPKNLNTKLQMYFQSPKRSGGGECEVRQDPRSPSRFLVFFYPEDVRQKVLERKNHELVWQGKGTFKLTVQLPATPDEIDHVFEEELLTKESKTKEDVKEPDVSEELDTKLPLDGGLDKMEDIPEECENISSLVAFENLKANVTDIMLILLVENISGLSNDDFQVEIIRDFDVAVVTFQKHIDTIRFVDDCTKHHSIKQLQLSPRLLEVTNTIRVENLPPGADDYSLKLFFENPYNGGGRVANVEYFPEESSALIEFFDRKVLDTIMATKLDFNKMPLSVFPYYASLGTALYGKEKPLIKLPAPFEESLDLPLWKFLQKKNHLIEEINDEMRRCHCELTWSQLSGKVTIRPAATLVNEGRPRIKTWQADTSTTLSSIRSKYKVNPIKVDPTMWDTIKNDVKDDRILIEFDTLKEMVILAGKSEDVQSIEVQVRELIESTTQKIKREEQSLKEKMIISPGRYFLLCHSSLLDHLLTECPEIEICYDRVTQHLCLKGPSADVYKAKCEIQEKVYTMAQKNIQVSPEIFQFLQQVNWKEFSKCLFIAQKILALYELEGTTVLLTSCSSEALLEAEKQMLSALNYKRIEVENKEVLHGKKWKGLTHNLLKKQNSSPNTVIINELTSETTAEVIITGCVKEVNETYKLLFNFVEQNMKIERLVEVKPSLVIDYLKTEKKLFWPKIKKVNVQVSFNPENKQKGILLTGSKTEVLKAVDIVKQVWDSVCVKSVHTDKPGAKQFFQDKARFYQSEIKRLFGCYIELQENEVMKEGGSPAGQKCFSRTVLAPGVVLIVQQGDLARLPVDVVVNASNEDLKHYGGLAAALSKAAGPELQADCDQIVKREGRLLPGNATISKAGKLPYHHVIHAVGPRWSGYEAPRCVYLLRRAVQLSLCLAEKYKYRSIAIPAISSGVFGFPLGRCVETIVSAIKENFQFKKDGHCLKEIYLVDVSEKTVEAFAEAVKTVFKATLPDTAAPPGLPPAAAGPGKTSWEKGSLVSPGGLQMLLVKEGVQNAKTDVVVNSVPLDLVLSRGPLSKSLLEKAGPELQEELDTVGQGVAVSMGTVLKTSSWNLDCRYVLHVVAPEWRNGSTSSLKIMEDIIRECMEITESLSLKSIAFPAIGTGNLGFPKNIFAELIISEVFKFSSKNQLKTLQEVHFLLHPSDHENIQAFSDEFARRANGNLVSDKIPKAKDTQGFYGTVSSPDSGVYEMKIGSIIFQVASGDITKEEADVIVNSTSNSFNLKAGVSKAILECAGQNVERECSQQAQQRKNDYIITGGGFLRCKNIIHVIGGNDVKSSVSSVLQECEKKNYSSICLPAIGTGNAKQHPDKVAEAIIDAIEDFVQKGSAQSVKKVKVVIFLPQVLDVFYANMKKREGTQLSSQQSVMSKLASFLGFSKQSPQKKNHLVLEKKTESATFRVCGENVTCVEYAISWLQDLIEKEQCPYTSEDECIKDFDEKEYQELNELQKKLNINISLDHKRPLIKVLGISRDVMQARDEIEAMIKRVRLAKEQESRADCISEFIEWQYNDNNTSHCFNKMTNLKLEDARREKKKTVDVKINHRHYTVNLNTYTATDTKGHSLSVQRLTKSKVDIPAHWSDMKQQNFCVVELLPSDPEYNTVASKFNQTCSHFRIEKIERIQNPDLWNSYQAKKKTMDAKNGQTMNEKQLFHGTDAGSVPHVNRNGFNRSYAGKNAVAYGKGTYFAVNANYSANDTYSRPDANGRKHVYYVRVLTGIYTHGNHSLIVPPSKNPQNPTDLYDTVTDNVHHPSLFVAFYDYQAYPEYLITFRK
inactive: [1] -0.018 | [2] -0.057 | [3] -0.154 | [4] 0.148 | [5] -0.13 | [6] -0.123 | [7] -0.013 | [8] -0.013 | [9] -0.081 | [10] 0

NDUFAF5 (UniProt Q5TEU4)
inactive: [1] 0.002 | [2] -0.02 | [3] -0.044 | [4] -0.212 | [6] 0.026 | [7] 0.068 | [8] 0.129 | [9] -0.019 | [10] -0.061
active: [5] -0.286

NCAPH (UniProt Q15003)
inactive: [1] -0.012 | [2] 0.005 | [3] -0.019 | [4] -0.015 | [5] 0.046 | [6] -0.101 | [7] 0 | [8] 0.036 | [9] -0.013 | [10] 0.028

OGFR (UniProt Q9NZT2)
Sequence of UniProt Q9NZT2 (Q9NZT2 whole entry, looked up): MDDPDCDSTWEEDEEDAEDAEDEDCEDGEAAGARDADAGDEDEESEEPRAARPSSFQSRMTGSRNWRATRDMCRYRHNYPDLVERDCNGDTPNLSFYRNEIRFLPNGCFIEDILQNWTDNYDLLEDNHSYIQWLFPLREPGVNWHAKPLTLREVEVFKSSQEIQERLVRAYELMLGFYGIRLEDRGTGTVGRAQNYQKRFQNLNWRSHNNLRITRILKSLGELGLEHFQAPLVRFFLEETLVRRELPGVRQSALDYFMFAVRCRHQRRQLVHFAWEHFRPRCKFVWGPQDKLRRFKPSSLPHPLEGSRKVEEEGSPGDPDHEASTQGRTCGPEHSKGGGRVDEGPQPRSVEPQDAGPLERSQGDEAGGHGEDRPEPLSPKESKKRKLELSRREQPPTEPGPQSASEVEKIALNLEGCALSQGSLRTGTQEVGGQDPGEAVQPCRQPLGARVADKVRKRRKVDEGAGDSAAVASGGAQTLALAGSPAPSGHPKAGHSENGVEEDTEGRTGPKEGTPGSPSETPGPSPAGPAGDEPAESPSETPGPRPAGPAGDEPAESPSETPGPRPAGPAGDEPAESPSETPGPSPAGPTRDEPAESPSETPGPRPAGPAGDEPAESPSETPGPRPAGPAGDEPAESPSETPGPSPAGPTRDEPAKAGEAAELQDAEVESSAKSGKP
inactive: [1] 0.014 | [2] -0.012 | [3] 0.052 | [4] 0.128 | [5] -0.008 | [6] -0.062 | [7] -0.043 | [8] -0.012 | [9] 0.043 | [10] -0.037

MRPS31 (UniProt Q92665)
inactive: [1] 0.012 | [2] 0.012 | [3] -0.02 | [4] -0.002 | [5] -0.015 | [6] -0.006 | [7] 0.033 | [8] 0.047 | [9] -0.009 | [10] 0.051

NAP1L5 (UniProt Q96NT1)
Sequence of UniProt Q96NT1 (Q96NT1 whole entry, looked up): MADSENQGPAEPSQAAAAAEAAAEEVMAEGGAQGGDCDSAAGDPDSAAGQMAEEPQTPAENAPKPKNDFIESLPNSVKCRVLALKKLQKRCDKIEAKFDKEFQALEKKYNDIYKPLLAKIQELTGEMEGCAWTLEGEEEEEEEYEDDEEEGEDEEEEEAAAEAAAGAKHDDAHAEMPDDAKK
active: [4] 0.616
inactive: [1] 0.079 | [2] 0.017 | [3] 0.094 | [5] 0.099 | [6] -0.299 | [7] -0.016 | [8] -0.171 | [9] 0.076 | [10] -0.174

NCK1 (UniProt P16333)
inactive: [1] 0.025 | [2] 0 | [3] -0.024 | [4] 0.065 | [5] 0.014 | [6] -0.051 | [7] 0.005 | [8] 0.03 | [9] -0.033 | [10] -0.024

NUP160 (UniProt Q12769)
inactive: [1] 0.004 | [2] -0.046 | [3] -0.028 | [4] 0.003 | [5] -0.007 | [6] -0.102 | [7] 0.015 | [8] 0.032 | [9] -0.059 | [10] -0.007

NTMT1 (UniProt S4R338)
inactive: [1] 0.082

MTOR (UniProt P42345)
inactive: [1] -0.008 | [2] -0.016 | [3] -0.068 | [4] -0.042 | [5] 0.021 | [6] -0.079 | [7] 0.018 | [8] 0.055 | [9] -0.015 | [10] 0.053

NLRP2 (UniProt Q9NX02)
inactive: [1] 0.004 | [2] -0.025 | [3] -0.029 | [4] 0.091 | [5] 0.005 | [6] -0.049 | [7] 0.005 | [8] 0.051 | [9] -0.023 | [10] -0.018

NELFCD (UniProt Q8IXH7)
Sequence of UniProt Q8IXH7 (Q8IXH7 whole entry, looked up): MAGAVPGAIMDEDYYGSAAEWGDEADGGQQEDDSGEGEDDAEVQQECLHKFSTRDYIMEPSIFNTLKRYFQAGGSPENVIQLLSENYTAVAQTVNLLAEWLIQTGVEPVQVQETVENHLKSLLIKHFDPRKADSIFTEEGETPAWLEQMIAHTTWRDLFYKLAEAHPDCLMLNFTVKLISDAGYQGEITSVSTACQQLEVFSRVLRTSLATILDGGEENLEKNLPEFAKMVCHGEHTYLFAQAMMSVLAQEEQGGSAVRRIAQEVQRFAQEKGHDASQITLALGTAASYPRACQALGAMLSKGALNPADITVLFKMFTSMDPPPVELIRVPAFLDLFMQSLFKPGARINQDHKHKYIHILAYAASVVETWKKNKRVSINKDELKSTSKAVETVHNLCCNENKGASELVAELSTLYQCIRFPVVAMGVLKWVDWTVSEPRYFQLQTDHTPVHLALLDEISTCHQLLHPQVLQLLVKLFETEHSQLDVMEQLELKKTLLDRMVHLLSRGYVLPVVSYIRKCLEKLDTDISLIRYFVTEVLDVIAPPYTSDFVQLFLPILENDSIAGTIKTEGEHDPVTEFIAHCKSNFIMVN
inactive: [1] -0.035 | [2] -0.048 | [3] -0.043 | [4] 0.074 | [5] 0.017 | [6] -0.087 | [7] -0.025 | [8] 0.045 | [9] -0.105 | [10] -0.029

NPLOC4 isoform 2 (UniProt Q8TAT6)
inactive: [1] 0.022 | [2] 0.003 | [3] -0.023 | [4] -0.087 | [5] 0.01 | [6] 0.046 | [7] -0.003 | [8] 0.056 | [9] -0.019 | [10] 0.007

NUP188 (UniProt Q5SRE5)
inactive: [1] -0.063 | [2] -0.04 | [3] -0.05 | [4] -0.024 | [5] 0.004 | [6] -0.127 | [7] -0.012 | [8] -0.034 | [9] -0.031 | [10] 0.039

NFKBIB (UniProt Q15653)
inactive: [1] 0.093 | [2] -0.011 | [3] -0.055 | [5] 0.004 | [6] 0.095 | [7] -0.024 | [8] 0.024 | [9] -0.049 | [10] 0.127
active: [4] -0.36
